# Measurements taken from PubChem BioAssay (NCATS).
# Results filed as inconclusive are left out. Active and inactive are the calls of the source. Calls come from the whole dose curve; as a rule, active = well fitted cell-killing curve with a large enough effect; inconclusive = small, poorly fitted or top-dose-only effect, or effect the other way; inactive = no such curve, though single readings can be large or run the other way.
# Test: Quantitative High-Throughput drug screen in 47 multiple myeloma cell lines against the NCATS MIPE library collection: SKMM1_PLB cell viability assay (AID 1919863); note: nearly all actives have a fitted effect of over 35% in size; for viability: series mostly up to about 46 µM
# Conditions: SKMM1 myeloma viability, CellTiter-Glo ATP, 48 h; viability: active compounds read low
# In short: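 500 cells/well; MIPE 4.0 drugs pin-transferred; 48 h, 37C, 5% CO2. CellTiter-Glo, 5 min RT, luminescence. Controls: DMSO 100%, media 0%.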
# Potency is the fitted concentration of half-maximal effect.
Structure (SMILES),Potency,viability
CNc1nccc(-c2cccnc2Oc2cc(C(=O)Nc3cccc(C(F)(F)F)c3)ccc2C)n1,18.7 µM (active),–
COc1cccc(-c2ccc(NC(=O)C3=C(C(=O)O)CCC3)c(F)c2)c1,5.9 µM (active),–
CCCCN1CCC(CNC(=O)c2c3n(c4ccccc24)CCCO3)CC1,16.6 µM (active),–
CCNC(=O)Nc1ccc2ncc(Nc3ccc(C)cc3)nc2n1,–,139% (inactive)
CCCCCCCCCC(=O)N[C@@H](Cc1c[nH]c2ccccc12)C(=O)N[C@H](CC(N)=O)C(=O)N[C@@H](CC(=O)O)C(=O)N[C@@H]1C(=O)NCC(=O)N[C@@H](CCCN)C(=O)N[C@@H](CC(=O)O)C(=O)N[C@H](C)C(=O)N[C@@H](CC(=O)O)C(=O)NCC(=O)N[C@H](CO)C(=O)N[C@@H]([C@@H](C)CC(=O)O)C(=O)N[C@@H](CC(=O)c2ccccc2N)C(=O)O[C@@H]1C,–,145% (inactive)
C[C@]12CC[C@H](O)CC1=CCC1C2CC[C@]2(C)C(n3cnc4ccccc43)=CCC12 (stereo partly drawn),–,80.8% (inactive)
COc1ccc(CC2SC(=O)NC2=O)cc1C(=O)NCc1ccc(C(F)(F)F)cc1 (stereo not drawn),–,115% (inactive)
NC(=O)c1c(OCc2c(F)cc(Br)cc2F)nsc1NC(=O)NCCCCN1CCCC1,29.6 µM (active),–
CNC(=O)CN1CCC(Oc2cc3c(Nc4cccc(Cl)c4F)ncnc3cc2OC)CC1,0.0264 µM (active),–
Nc1ccn([C@@H]2O[C@H](CO)[C@H](O)C2(F)F)c(=O)n1,0.0264 µM (active),–
COc1cccc(Nc2c(C(N)=O)cnc3c(C)cc(S(=O)(=O)c4cccc(C(=O)N(C)C)c4)cc23)c1,–,113% (inactive)
NCC(=O)Nc1ccc(-n2nc(C(F)(F)F)cc2-c2ccc3c(ccc4ccccc43)c2)cc1,37.2 µM (active),–
Clc1cccc(-n2nnnc2NCc2ccccc2Oc2ccccn2)c1Cl,–,120% (inactive)
Cc1cc(Nc2cc(CN3CCOCC3)c3nc(C)c(Cc4ccc(Cl)cc4F)n3n2)n[nH]1,16.6 µM (active),–
CC1COC2(CCN(c3nc(=O)c4cc(C(F)(F)F)cc([N+](=O)[O-])c4s3)CC2)O1 (stereo not drawn),–,134% (inactive)
O=c1c2ccccc2nc2n1CCc1c-2[nH]c2ccccc12,23.5 µM (active),–
CC=CC1=C(C(=O)O)N2C(=O)[C@H](NC(=O)[C@H](N)c3ccc(O)cc3)[C@@H]2SC1,–,117% (inactive)
CC(C)(O)CCc1ccc(OCc2cc(-c3cccc(OC(F)F)c3)c3ncccc3c2)cc1,–,123% (inactive)
